From PubChem BioAssay
An excerpt weighted towards active compounds, which were near 2.8% of everything screened.
SNCA viab count: GF-AFC viability counterscreen for inhibitors of alpha-synuclein gene (SNCA) expression; actives 0.12% (n = 150,000); HEK-293-SNCA-luc viability, GF-AFC fluorescence, 24 h; Potency, µM (top dose mostly 57.1 µM), for inactives: top-dose activity change, negative = cytotoxicity, usual class: cytotoxic;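 note: potency is the fitted concentration of half-maximal effect; 0% = DMSO-treated cells and -100% = medium-only wells without cells; nearly all actives have a fitted effect of over 30% in size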
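Cytotoxicity counterscreen: after 24 h compound treatment of genome-edited SNCA-luciferase HEK-293 cells, live-cell protease substrate GF-AFC read by fluorescence after 30 min; activity scaled between DMSO (0%) and medium-only (-100%), curves Hill-fitted.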
IP6K1 inh: Primary qHTS assay for small molecule inhibitors of Inositol hexaphosphate kinase 1 (IP6K1); actives 0.81% (n = 140,000); IP6K1 kinase, ADP-Glo luminescence, 2 h; stronger effect = lower value; Inositol hexakisphosphate kinase 1 (Homo sapiens), Q92551; activity change, % (series mostly up to about 58 µM); in the data active = activity change below about -25%; note: % is set by controls: 0 for no effect and ±100 for the full control effect
Target sequence (Q92551 whole entry, looked up): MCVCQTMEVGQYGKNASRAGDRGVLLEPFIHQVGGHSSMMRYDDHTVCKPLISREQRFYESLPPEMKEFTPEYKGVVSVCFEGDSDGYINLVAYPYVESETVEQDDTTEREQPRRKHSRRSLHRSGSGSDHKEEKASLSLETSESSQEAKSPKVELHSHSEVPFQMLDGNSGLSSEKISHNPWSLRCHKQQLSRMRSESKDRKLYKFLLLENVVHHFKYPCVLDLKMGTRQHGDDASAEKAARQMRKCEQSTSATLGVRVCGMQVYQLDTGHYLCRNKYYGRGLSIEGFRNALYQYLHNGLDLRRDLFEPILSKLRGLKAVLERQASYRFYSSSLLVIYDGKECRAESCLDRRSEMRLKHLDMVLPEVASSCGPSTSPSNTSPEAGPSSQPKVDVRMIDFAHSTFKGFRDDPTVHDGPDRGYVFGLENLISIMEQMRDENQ
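ADP-Glo luminescence measures ADP made by human IP6K1 during a 2 h RT reaction with ATP/IP6 (mix at 1.3 mM/130 uM); top library doses 57.5 and 19.1 uM final.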
SNCA expr inh: Primary qHTS assay for inhibitors of alpha-synuclein gene (SNCA) expression; HEK-293 SNCA-luciferase knock-in, luminescence, 24 h; Potency, µM (highest dose often 57.2 µM), without a hit: at the highest dose activity change, negative = inhibition, hits mostly inhibitors; actives 0.17% (n = 140,000);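 note: potency is the fitted concentration of half-maximal effect; plate controls were DMSO cells for no effect and cell-free wells for full effect; nearly all actives have a fitted effect of over 45% in size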
KDM5B inh: Primary screen for KDM5B Histone Demethylases FDH-coupled qHTS; Lysine-specific demethylase 5B (Homo sapiens), Q9UGL1; KDM5B demethylase, FDH-coupled NADH fluorescence (FDH is formaldehyde dehydrogenase); Potency, µM (doses to about 57.7 µM), most hits filed as inhibitors; actives 2.6% (n = 220,000); AID 1347165, 2019; note: potency is the fitted concentration of half-maximal effect; 0% is about no effect; nearly all actives have a fitted effect of over 70% in size
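Coupled FDH/NAD⁺ fluorescence readout. KDM5BΔAP 200 nM final; compound titration, 10 min RT preincubation; substrate mix 12.5 µM H3K4me3, 25 µM 2-OG, 50 µM Fe(II), 100 µM ascorbate, 0.25 mM NAD⁺, 0.25 U/mL FDH; ΔRFU over 30 min.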
IP6K1 inh cnf: Confirmatory qHTS assay for small molecule inhibitors of Inositol hexaphosphate kinase 1 (IP6K1) | shares compounds with IP6K1 inh | recombinant IP6K1 kinase, ADP-Glo luminescence, 2 h | Potency, µM (top dose mostly 49 µM), for the others: top-dose activity change, negative = inhibition, actives largely listed as inhibitors | actives 13% (n = 1,200); note: potency is the fitted concentration of half-maximal effect; % is set by controls: 0 for no effect and ±100 for the full control effect; nearly all actives have a fitted effect of over 65% in size
Starred values were filed as active, the others as inactive; i = inactive; ? = inconclusive; · = not tested or not shown; ! = not confirmed by another sample; [ ] = remark or other dose. Unless noted, calls come from the whole dose curve; as a rule, active = well fitted curve in the direction sought with a large enough effect; inconclusive = small, poorly fitted or top-dose-only effect, or another doubt; inactive = no such curve, though single readings can be large; an effect the other way counts as inactive or inconclusive.

SMILES	SNCA viab count	IP6K1 inh	SNCA expr inh	KDM5B inh	IP6K1 inh cnf
COc1ccc(C(=O)c2cnc[nH]2)cc1	·	·	·	i	·
COc1ccc(-c2ccnc3nc(CC(C)C)nn23)cc1	-6.3%	-4.1	-3.5%	i	·
CCCCN(CC)C(=O)C1CCC(CNS(=O)(=O)c2cccc3nsnc23)CC1 (configuration not stated)	-8.5%	-29.7*	-25.2%	i	-4.2%
CCCCCNC(=O)c1ccc2c(c1)ncn2-c1cccc(C)c1	-21.5%	-31.4*	1.2%	?	?
C=CC(=O)Nc1cc(Nc2ncc(Cl)c(-c3c[nH]c4ccccc34)n2)c(OC)cc1N(C)CCN(C)C	?	-25.6*	·	·	?
CCOc1ccc2c(n1)CCN(C(=O)Cc1ccccc1)C2	-9.0%[12.5 µM]	-10.3	28.6%	i	·
O=Nc1c(-c2c(O)[nH]c3ccccc23)[nH]c2ccccc12	?	·	89.1%	·	1.1%
NC(=O)c1cccc(-c2cc(Nc3ccc(OC(F)(F)F)cc3)ncn2)c1	-24.5%	-25.3*	-11.7%	·	?
CN1CCN(c2ncc3nc(-c4cccs4)c(=O)n(Cc4cccs4)c3n2)CC1	?	·	13.0%	·	·
CC(=O)Nc1cccc(-c2nnc(SCC(=O)c3cc([N+](=O)[O-])ccc3Cl)o2)c1	?	-31.0*	-5.6%	?	?
Cc1cccc(CN2CCc3nc(N4CCN(c5ccccn5)CC4)ncc3C2)c1	16.6%	-26.8*	-18.7%	?	?
Cc1cccc2c1NC(=O)C2(c1ccc(O)cc1)c1ccc(O)cc1	-7.5%	-26.0*	·	·	1.2%
CCOc1ccc2c(n1)CCN(C(=O)Cc1c[nH]c3ccccc13)C2	6.3%[12.5 µM]	-25.6*	1.3%	i	-26.2%
O=C(CSc1nnc(-c2ccc(Cl)cc2)o1)c1ccc([N+](=O)[O-])cc1	-3.4%	4.7	-1.0%	i	·
CCOC(=O)c1ccc(NC(=O)c2cc(=O)c3ccc(C)c(C)c3o2)cc1	-9.6%	-25.5*	13.2%	i	1.9%
O=Cc1ccc(O)c(O)c1O	10.3%[23.9 µM]	-33.0*	2.4%[25.6 µM]	·	?
c1ccc(-c2ccnc(NCCOc3cccc4cccnc34)n2)nc1	-28.9%	-30.6*	123.5%	20µM*	-14.3%
OCCOCCN1CCN(C(c2ccccc2)c2ccc(Cl)cc2)CC1 (configuration not stated)	-24.2%[23.9 µM]	-31.1*	-31.9%[25.6 µM]	·	3.66µM*
CC(C)CCN1C(=O)CC[C@]2(C(=O)NCCc3cccnc3)CCCC[C@@H]12	4.5%	-0.5	-22.9%	i	·
Cc1cc(-n2c(C)nc3ccccc3c2=O)ccc1NC(=O)c1ccc(C)c([N+](=O)[O-])c1	0.6%	-25.2*	11.1%	i	4.1%
Cc1ccc2c(CNCCc3ccc(Cl)cc3)c(C(=O)O)n(Cc3ccc(F)cc3)c2c1	4.3%	3.7	-7.6%	i	·
O=C(c1ccc2oc(-c3ccc(C(F)(F)F)cc3)nc2c1)N1CCOCC1	3.7%	0.6	46.9%	i	·
Cc1noc(C)c1-c1cc2cc(C(C)C)oc2c(-c2c(C)noc2C)n1	14.8%[87.6 µM]	1.9	32.6%[87.6 µM]	i	·
CN(C)c1ccc(C(=C2C=CC(=[N+](C)C)C=C2)c2ccccc2)cc1	-77.9%[23.9 µM]	-41.5*	?	·	14.6µM*
CC(C)CC(NC(=O)C1=NNC(=O)CC1)c1nnc2n1CCNCC2 (configuration not stated)	-5.5%	-39.7*	3.3%	i	-9.1%
SMILES	SNCA viab count	IP6K1 inh	SNCA expr inh	KDM5B inh	IP6K1 inh cnf
CC(C)c1noc(-c2cccn3c(CNC(=O)Cc4cccc(F)c4)nnc23)n1	-4.8%	6.1	-16.9%	?	·
COCCN1C(=O)c2ccccc2C(C(=O)NCc2ccccc2Cl)C12CCCC2 (configuration not stated)	-0.1%	7.9	5.2%	?	·
Cc1ccc2c(c1)cc1c(=O)n(CC(=O)N3CCCCC3)nc(C)n12	-7.8%	-27.1*	-1.6%	?	-18.8%
Cc1ccc(F)c(C(=O)N[C@H](Cc2ccccc2)C2CC(O)C2)c1Cl (some centres not stated)	5.8%	-34.5*	54.7%	i	-11.1%
COc1ccc(OC)c(CN2CCNc3cc(-c4ccnc(C)c4)ncc3C2)c1	-19.9%[87.6 µM]	-27.4*	44.7%[87.6 µM]	i	3.4%
Cc1csc2nc(COc3ccc(-c4ccccc4)cc3Cl)cc(=O)n12	·	·	·	i	·
COc1ccc(OC(=O)c2nc(SCc3ccccc3F)ncc2Cl)cc1	12.3%	-33.8*	?	?	7.7%
O=C(O)c1ccc(-c2ncc3cnc(-c4cccc(F)c4)cn23)cc1	4.2%[87.6 µM]	-29.7*	-9.6%[87.6 µM]	35.5µM*	?
COCCNC(=O)C1(C)CCc2cnc(Nc3ccccc3)nc21 (configuration not stated)	-13.7%[87.6 µM]	-4.3	-33.2%[87.6 µM]	i	·
CCOc1cccc(CN2CC(C(=O)NCc3ccncc3)C3(CCOCC3)C2)c1 (configuration not stated)	-9.7%	7.4	-4.4%	i	·
COc1cccc(Nc2cc(-c3cccs3)nc3c(C)noc23)c1	7.6%[87.6 µM]	-25.2*	-20.1%[87.6 µM]	35.5µM*	?
COCCN1CCC2(C1)CN(C)c1ccc(C(=O)NCCOc3ccccc3)cc12 (configuration not stated)	7.5%[87.6 µM]	16.1	97.1%[87.6 µM]	?	·
COc1ccc(C2Cn3nnc(C(=O)N4CCC(C(=O)NCc5ccc(F)cc5)CC4)c3CO2)cc1 (configuration not stated)	2.7%	3.7	6.8%	i	·
COCc1nc2nc(-c3ccccc3)c(-c3ccnc(OC)c3)cc2n1C	4.2%[87.6 µM]	7.0	-16.3%[87.6 µM]	i	·
N#Cc1ccc([S+](=O)([O-])N2CCC3(CC2)OCCN(CC2CC2)C3=O)cc1	2.8%[87.6 µM]	-6.2	-26.9%[87.6 µM]	i	·
Cc1ccc2c(C(=O)NCc3ccc(F)c(Cl)c3)cc(NC(=O)C(C)C)cc2n1	-0.2%	6.4	2.0%	?	·
Cc1cccc(Cc2c(C)nc3c(-c4ccccc4)c(C)[nH]n3c2=O)c1	-8.6%	-33.8*	-12.6%	?	?
COCCNc1nc2c(S(=O)(=O)c3ccccc3)nnn2c2ccccc12	1.1%	-13.9	-1.2%	i	·
N#Cc1cc(NC(=O)C(=O)O)c(Cl)c(NC(=O)C(=O)O)c1	-6.4%[23.9 µM]	-34.9*	-1.3%[25.6 µM]	·	-23.3%
CNC(=O)CN(C)S(=O)(=O)c1ccc(C)c2ncccc12	·	·	·	i	·
Cc1cccc(Oc2nc3c(c(=O)n(C)c(=O)n3C)n2C)c1	7.8%	-27.3*	10.9%	i[11.5 µM]	-17.9%
CCc1ccccc1NC(=O)c1ccc2nc(C(C)C)oc2c1	3.4%	-36.1*	-20.7%	i	-3.4%
O=C(Cc1ccccc1F)N1CCN(c2nnc3ccc(Cl)cn23)CC1	-7.1%	40.3	-0.7%	?	·
